Source: PubChem BioAssay (NCATS)
Unmarked numbers belong to inactive results. Inconclusive results are not listed. Where a call stands in place of a potency, no number is given. Activity calls are given as the source filed them. Unless noted, the call rests on the fitted dose curve; in most records, active means well fitted curve in the direction sought with a large enough effect; inconclusive means small, poorly fitted or top-dose-only effect, or another doubt; inactive means no such curve, though single readings can be large; an effect the other way counts as inactive or inconclusive.

What was measured:
[1] = target: Mitogen-activated protein kinase 10 (Mus musculus) (UniProt Q61831); test: JNK3 AlphaScreen Assay (AID 530; active means well fitted curve in either direction with a large enough effect, not every such curve was filed as active;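 further: kinase came from lysate of stimulated human HepG2 cells; signal reports phosphorylation of biotinylated GST-cJun 1-79 at Ser73 with 10 µM ATP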)
In short: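 Compound titrations were preincubated 15 minutes at room temperature with substrate, antibody and pre-activated JNK3-containing HepG2 lysate. Reactions were started with 10 uM ATP and stopped with EDTA-containing bead buffer for AlphaScreen detection.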

[2] = Cell Viability - N2a (AID 540); further: nearly all actives have a fitted effect of over 45% in size
In short: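 Mouse neuroblastoma N2a cells, 1500/well, exposed to compounds 40 h at 37 °C in complete medium. Viability measured as cellular ATP by CellTiter-Glo luminescence; AC50 from Hill fits of concentration-response.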

[3] = Cell Viability - NIH 3T3 (AID 541); settings: NIH 3T3 cell viability, qHTS; at 92.2 µM (top of the series); further: nearly all actives have a fitted effect of over 25% in size
In short: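 Mouse NIH 3T3 fibroblasts, 1000 cells/well, rested 5 hr at 37 °C, then exposed to compound for 40 hr at 37 °C in complete medium. Viability read as intracellular ATP by CellTiter-Glo luminescence; AC50 from Hill-equation fits of concentration-response data.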

[4] = Cell Viability - HUV-EC-C (AID 542); further: nearly all actives have a fitted effect of over 35% in size; further: potency means the concentration at half of the fitted maximal effect
In short: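 HUV-EC-C human vascular endothelial cells, 1000/well, exposed to compound for 40 hr at 37 °C in complete medium. Intracellular ATP was read by CellTiter-Glo luminescence. AC50 came from Hill-equation fits of concentration-response data.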

[5] = Cell Viability - H-4-II-E (AID 543); further: nearly all actives have a fitted effect of over 35% in size
In short: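 Rat hepatoma H-4-II-E cells, 1500 per well, treated 40 h at 37 °C in complete medium. Cellular ATP read by CellTiter-Glo luminescence; AC50 from Hill fits of concentration-response.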

[6] = Cell Viability - SH-SY5Y (AID 544); further: nearly all actives have a fitted effect of over 55% in size
In short: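 SH-SY5Y human neuroblastoma cells (1500/well) incubated 5 h, then compound-treated 40 h at 37 °C in complete medium. Viability read as intracellular ATP by CellTiter-Glo luminescence after 20 min; AC50 from Hill-equation fits of qHTS concentration-response.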

[7] = Cell Viability - Renal Proximal Tubule (AID 545); further: nearly all actives have a fitted effect of over 40% in size
In short: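 Luminescent ATP signal (CellTiter-Glo) served as the viability read-out after 40 hr compound exposure of freshly isolated rat proximal tubule cells at 37 °C. Concentration-dependent ATP loss was fitted with the Hill equation to give AC50.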

[8] = Cellular Toxicity (caspase-3) HepG2 (AID 654);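 further: cells exposed to compound for 16 hours before reading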
In short: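 HepG2 cells (1500/well) were treated 16 h at 37 °C in complete medium, then caspase 3/7 activity was read by Caspase-Glo luminescence. Data were normalized to DMSO and 100 uM tamoxifen; AC50 came from Hill-equation fits of qHTS concentration-response.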

[9] = Cellular Toxicity (caspase-3) Jurkat (AID 655); settings: Jurkat caspase-3 activation, luminescence, DMSO = 0%, tamoxifen = 100%; at 92.2 µM (top of the series);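 further: cells exposed to compound for 16 h at 37 °C before reading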
In short: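 5000 Jurkat cells/well; compound 16 hr, 37 °C; Caspase-Glo 3/7 added, 20 min RT; luminescence read. Norm: DMSO = 0%, tamoxifen 100 uM = 100%. AC50, Hill model.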

[10] = Cellular Toxicity (caspase-3) HUV-EC-C (AID 656); further: potency means the concentration at half of the fitted maximal effect
In short: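 qHTS; HUV-EC-C, 1000 cells/well; 5 hr settle, 16 hr cmpd, 37°C; Caspase-Glo 3/7, 20 min RT; luminescence. Norm: DMSO = 0%, tamoxifen 100 uM = 100%. Hill-fit AC50.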

[11] = Cellular Toxicity (caspase-3) SHSY5Y (AID 657)
In short: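 qHTS, SH-SY5Y, 1500 cells/well, 5 h pre-incubation 37 °C; compound 16 h 37 °C; Caspase-Glo 3/7 1 h RT; luminescence. Norm.: DMSO = 0, 10 uM staurosporine = 100%. Hill fit → AC50.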

[12] = Cellular Toxicity (caspase-3) BJ (AID 658)
In short: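 Readout: Caspase-Glo 3/7 luminescence increase in BJ cells after 16 hr treatment at 37 °C. Staurosporine and tamoxifen served as positive controls; AC50 values came from Hill modelling of data normalized to DMSO and 10 uM staurosporine.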

[13] = Cellular Toxicity (caspase-3) MRC-5 (AID 659)
In short: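 Concentration-dependent caspase 3/7 activation is measured in human normal lung fibroblasts (MRC-5) following 16-hour treatment. AC50 values come from standard Hill-equation modeling of luminescence normalized to DMSO and 10 uM staurosporine.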

[14] = Cellular Toxicity (caspase-3) Mesangial (AID 660);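 further: cells exposed to compound for 16 h before the caspase read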
In short: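 Human renal glomerular mesangial cells, 1000/well, 5 h at 37 C before 16 h compound treatment. Caspase-Glo 3/7 luminescence after 20 min; normalized to DMSO and 100 uM tamoxifen, AC50 from Hill fit.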

[15] = Cellular Toxicity (caspase-3) SK-N-SH (AID 661)
In short: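 Human SK-N-SH neuroblastoma cells, 1500/well, were exposed to compounds for 16 hours at 37 °C. Caspase-Glo 3/7 luminescence was normalized to DMSO (basal) and 10 uM staurosporine (100%), and AC50 came from a Hill fit.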

[16] = Cellular Toxicity (caspase-3) H-4-II-E (AID 663);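 further: cells exposed to compound for 16 hr before readout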
In short: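 Apoptosis induction is scored as increased luminescence from caspase 3/7 substrate cleavage in rat hepatoma H-4-II-E cells exposed to compound for 16 hr. Activity is scaled between DMSO and 100 uM tamoxifen.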

[17] = Cellular Toxicity (caspase-3) N2a (AID 665);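 further: compound exposure lasted 16 h at 37 °C before readout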
In short: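 Mouse N2a neuroblastoma cells, 1500 per well, treated 16 h at 37 °C in complete medium; caspase-3/7 activity by Caspase-Glo luminescence after 1 h. Normalized to DMSO and 10 uM staurosporine; AC50 from Hill fits.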

[18] = target: Glucocorticoid receptor (Homo sapiens) (UniProt P04150); test: GR-GFP Redistribution (AID 450;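 active means compounds whose dose series gives a full or clear partial fitted curve of increased nuclear translocation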; further: potency means the concentration at half of the fitted maximal effect); settings: U2OS GR-GFP nuclear translocation, laser cytometry, 2 h
Sequence of Glucocorticoid receptor (Homo sapiens) (P04150 whole entry, looked up, the tested form may be a part): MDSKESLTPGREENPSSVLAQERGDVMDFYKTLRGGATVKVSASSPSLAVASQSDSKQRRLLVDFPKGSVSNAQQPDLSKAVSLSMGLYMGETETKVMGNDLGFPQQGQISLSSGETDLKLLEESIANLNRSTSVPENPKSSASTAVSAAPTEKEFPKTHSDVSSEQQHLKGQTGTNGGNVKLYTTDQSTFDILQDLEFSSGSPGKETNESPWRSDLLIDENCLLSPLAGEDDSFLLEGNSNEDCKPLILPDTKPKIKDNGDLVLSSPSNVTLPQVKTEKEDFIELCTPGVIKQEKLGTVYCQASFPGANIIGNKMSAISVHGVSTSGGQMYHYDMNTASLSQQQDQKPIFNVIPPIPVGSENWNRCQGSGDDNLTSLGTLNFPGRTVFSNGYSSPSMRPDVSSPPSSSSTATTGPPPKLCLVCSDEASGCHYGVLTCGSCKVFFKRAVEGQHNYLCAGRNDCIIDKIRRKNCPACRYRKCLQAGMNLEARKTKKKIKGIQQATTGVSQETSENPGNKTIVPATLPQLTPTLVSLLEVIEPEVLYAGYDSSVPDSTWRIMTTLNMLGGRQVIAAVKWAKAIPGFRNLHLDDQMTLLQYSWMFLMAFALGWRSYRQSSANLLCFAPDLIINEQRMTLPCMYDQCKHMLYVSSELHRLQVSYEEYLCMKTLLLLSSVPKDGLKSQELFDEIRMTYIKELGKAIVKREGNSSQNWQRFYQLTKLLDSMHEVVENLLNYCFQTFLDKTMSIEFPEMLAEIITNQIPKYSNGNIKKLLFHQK

[19] = target: 3',5'-cyclic-AMP phosphodiesterase 4B (Homo sapiens) (UniProt Q07343); test: qHTS Assay for Inhibitors of PDE-IV (AID 607; active means well fitted activation curve with a large enough effect in the main read-out, with a control signal flat, not every such curve was filed as active)
Sequence of 3',5'-cyclic-AMP phosphodiesterase 4B (Homo sapiens) (Q07343 whole entry, looked up): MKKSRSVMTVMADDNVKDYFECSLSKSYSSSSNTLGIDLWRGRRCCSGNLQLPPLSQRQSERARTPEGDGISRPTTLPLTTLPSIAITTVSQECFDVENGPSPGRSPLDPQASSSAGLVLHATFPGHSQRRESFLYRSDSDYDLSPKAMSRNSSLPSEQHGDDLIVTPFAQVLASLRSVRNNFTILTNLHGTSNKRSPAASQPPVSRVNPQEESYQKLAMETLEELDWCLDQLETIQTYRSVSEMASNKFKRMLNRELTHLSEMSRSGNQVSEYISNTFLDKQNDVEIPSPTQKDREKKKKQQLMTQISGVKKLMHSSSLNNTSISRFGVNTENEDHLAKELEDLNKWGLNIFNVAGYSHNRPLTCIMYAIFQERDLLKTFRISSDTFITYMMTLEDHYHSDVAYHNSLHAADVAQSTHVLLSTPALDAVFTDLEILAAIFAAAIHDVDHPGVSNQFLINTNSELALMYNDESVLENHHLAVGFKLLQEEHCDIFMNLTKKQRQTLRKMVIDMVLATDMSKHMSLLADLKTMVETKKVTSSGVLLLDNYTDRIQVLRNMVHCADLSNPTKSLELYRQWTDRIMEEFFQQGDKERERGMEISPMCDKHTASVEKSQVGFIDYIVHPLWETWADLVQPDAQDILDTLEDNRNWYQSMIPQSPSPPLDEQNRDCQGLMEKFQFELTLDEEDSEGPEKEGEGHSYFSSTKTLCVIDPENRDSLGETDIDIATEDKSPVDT
In short: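 Live HEK293 cells with a modified cyclic nucleotide-gated (CNG) channel report intracellular cAMP via membrane-potential dye fluorescence (ex 535/em 590 nm). Endogenous PDE-IV was targeted. Compounds were tested at up to 22.9 uM final; RO 20-1724 100 uM served as control.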

[20] = target: Glucocorticoid receptor (Homo sapiens) (UniProt P04150); test: GR-EFC Redistribution (AID 451; calls by dose curve; further: potency means the concentration at half of the fitted maximal effect); settings: CHO-K1 GR-EFC translocation, beta-gal luminescence, 2 h
In short: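 Translocation of GR-ED fusion to nuclear EA restores b-gal, read by luminescence after 1 h room-temperature detection. Engineered CHO-K1 biosensor cells, 1,000/well, exposed 2 h at 37 C to titrations up to 46 uM final.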

Compound: Nc1ccccc1C(=O)O
- outcome [1]: inactive
- outcome [2]: inactive
- activity change, negative = cytotoxicity [3]: -17.8%
- Potency [4]: inactive
- Potency [5]: inactive
- Potency [6]: inactive
- outcome [7]: inactive
- outcome [8]: inactive
- caspase-3 activation [9]: -0.541%
- Potency [10]: inactive
- outcome [11]: inactive
- outcome [12]: inactive
- outcome [13]: inactive
- outcome [14]: inactive
- outcome [15]: inactive
- outcome [16]: inactive
- outcome [17]: inactive

Compound: C[N+]1(C)[C@@H]2CC(OC(=O)[C@H](CO)c3ccccc3)C[C@H]1[C@@H]1O[C@@H]12 (stereo partly specified)
- Potency [18]: > 20.6 µM

Compound: Oc1ccc(Cl)cc1
- outcome [1]: inactive
- outcome [2]: inactive
- activity change, negative = cytotoxicity [3]: 5.07%
- Potency [4]: inactive
- Potency [5]: inactive
- Potency [6]: inactive
- outcome [7]: inactive
- outcome [8]: inactive
- caspase-3 activation [9]: -0.847%
- Potency [10]: inactive
- outcome [11]: inactive
- outcome [12]: inactive
- outcome [13]: inactive
- outcome [14]: inactive
- outcome [15]: inactive
- outcome [16]: inactive
- outcome [17]: inactive

Compound: CC(C)NC(C)C
- outcome [1]: inactive
- outcome [2]: inactive
- activity change, negative = cytotoxicity [3]: -15.2%
- Potency [4]: inactive
- Potency [5]: inactive
- Potency [6]: inactive
- outcome [7]: inactive
- outcome [8]: inactive
- caspase-3 activation [9]: 0.66%
- Potency [10]: inactive
- outcome [11]: inactive
- outcome [12]: inactive
- outcome [13]: inactive
- outcome [14]: inactive
- outcome [15]: inactive
- outcome [16]: inactive
- outcome [17]: inactive

Compound: O=c1oc2ccccc2c(O)c1Cc1c(O)c2ccccc2oc1=O
- outcome [19]: inactive

Compound: Nc1ccccc1
- outcome [1]: inactive
- outcome [2]: inactive
- activity change, negative = cytotoxicity [3]: -16.9%
- Potency [4]: inactive
- Potency [5]: inactive
- Potency [6]: inactive
- outcome [7]: inactive
- outcome [8]: inactive
- caspase-3 activation [9]: -1.64%
- Potency [10]: inactive
- outcome [11]: inactive
- outcome [12]: inactive
- outcome [13]: inactive
- outcome [14]: inactive
- outcome [15]: inactive
- outcome [16]: inactive
- outcome [17]: inactive

Compound: NCCc1ccc(O)cc1
- Potency [18]: > 46 µM
- Potency [20]: > 46 µM
- outcome [1]: inactive
- outcome [2]: inactive
- activity change, negative = cytotoxicity [3]: -149% (active)
- Potency [4]: inactive
- Potency [5]: inactive
- Potency [6]: inactive
- outcome [7]: inactive
- outcome [19]: inactive
- outcome [8]: inactive
- caspase-3 activation [9]: 3.49%
- Potency [10]: inactive
- outcome [11]: inactive
- outcome [12]: inactive
- outcome [13]: inactive
- outcome [14]: inactive
- outcome [15]: inactive
- outcome [16]: inactive
- outcome [17]: inactive

Compound: O=P1(N(CCCl)CCCl)NCCCO1 (stereo unspecified)
- Potency [18]: > 46 µM
- Potency [20]: > 46 µM
- outcome [1]: inactive
- outcome [2]: inactive
- activity change, negative = cytotoxicity [3]: 2.35%
- Potency [4]: inactive
- Potency [5]: inactive
- Potency [6]: inactive
- outcome [7]: inactive
- outcome [19]: inactive
- outcome [8]: inactive
- caspase-3 activation [9]: -0.663%
- Potency [10]: inactive
- outcome [11]: inactive
- outcome [12]: inactive
- outcome [13]: inactive
- outcome [14]: inactive
- outcome [15]: inactive
- outcome [16]: inactive
- outcome [17]: inactive

Compound: C[C@]12CCC(=O)C=C1CC[C@@H]1[C@@H]2CC[C@@]2(C)[C@H]1CC[C@]2(C)O
- outcome [1]: inactive
- activity change, negative = cytotoxicity [3]: -123% (active)
- Potency [4]: inactive
- outcome [8]: inactive
- caspase-3 activation [9]: 22.4%
- Potency [10]: inactive
- outcome [11]: inactive
- outcome [12]: inactive
- outcome [13]: inactive
- outcome [14]: inactive
- outcome [15]: inactive
- outcome [16]: inactive
- outcome [17]: inactive

Compound: Cc1ncsc1CCCl
- Potency [18]: > 46 µM
- Potency [20]: > 46 µM
- outcome [1]: inactive

Compound: CCCCC/C=C\C/C=C\C/C=C\C/C=C\CCCC(=O)NCC(=O)O
- Potency [18]: > 46 µM
- outcome [1]: inactive
- outcome [19]: inactive

Compound: CCCC(C)(COC(N)=O)COC(N)=O
- outcome [2]: inactive
- activity change, negative = cytotoxicity [3]: -19.1%
- Potency [4]: inactive
- Potency [5]: inactive
- Potency [6]: inactive
- outcome [7]: inactive
- outcome [8]: inactive
- caspase-3 activation [9]: 0.151%
- Potency [10]: inactive
- outcome [11]: inactive
- outcome [12]: inactive
- outcome [13]: inactive
- outcome [14]: inactive
- outcome [15]: inactive
- outcome [16]: inactive
- outcome [17]: inactive

Compound: CC(NC(C)(C)C)C(=O)c1cccc(Cl)c1 (stereo unspecified)
- Potency [18]: > 20.6 µM

Compound: COc1ccc2c(c1)C13CCCC[C@@H]1C(C2)N(C)CC3 (stereo partly specified)
- Potency [18]: > 20.6 µM
- Potency [20]: > 20.6 µM
- outcome [1]: inactive
- outcome [19]: inactive

Compound: CCC(C)(C)c1ccc(O)cc1
- outcome [1]: inactive
- outcome [2]: inactive
- activity change, negative = cytotoxicity [3]: -23.4%
- Potency [4]: inactive
- Potency [5]: inactive
- Potency [6]: inactive
- outcome [7]: inactive
- outcome [8]: inactive
- caspase-3 activation [9]: -1.04%
- Potency [10]: inactive
- outcome [11]: inactive
- outcome [12]: inactive
- outcome [13]: inactive
- outcome [14]: inactive
- outcome [15]: inactive
- outcome [16]: inactive
- outcome [17]: inactive

Compound: Clc1ccc(C(c2ccc(Cl)cc2)C(Cl)(Cl)Cl)cc1
- activity change, negative = cytotoxicity [3]: -24.2%
- Potency [4]: 50.1 µM (active)
- Potency [6]: inactive
- outcome [7]: inactive
- outcome [8]: inactive
- caspase-3 activation [9]: 7.14%
- Potency [10]: 50.1 µM (active)
- outcome [11]: inactive
- outcome [12]: inactive
- outcome [13]: inactive
- outcome [14]: inactive
- outcome [15]: inactive
- outcome [16]: inactive
- outcome [17]: inactive
